# Reference: PubChem BioAssay (EPA / NIEHS)
# The source made the active and inactive calls. Rule for the calls: active = hit-call score of the fitted dose curve at least 0.9, where 1 is the maximum; inactive = score below 0.9.
# Columns and labels:
# [1] = target: CCAAT/enhancer-binding protein beta (Homo sapiens) (UniProt P17676); test: ATG_C_EBP_CIS: Attagene CIS-FACTORIAL HepG2 Assay for human CCAAT/Enhancer Binding Protein (C/EBP) beta (AID 2282927); conditions: HepG2 Attagene cis-factorial transcription factor reporter; actives raise or lower the signal
# CCAAT/enhancer-binding protein beta (Homo sapiens), sequence (P17676 whole entry, looked up): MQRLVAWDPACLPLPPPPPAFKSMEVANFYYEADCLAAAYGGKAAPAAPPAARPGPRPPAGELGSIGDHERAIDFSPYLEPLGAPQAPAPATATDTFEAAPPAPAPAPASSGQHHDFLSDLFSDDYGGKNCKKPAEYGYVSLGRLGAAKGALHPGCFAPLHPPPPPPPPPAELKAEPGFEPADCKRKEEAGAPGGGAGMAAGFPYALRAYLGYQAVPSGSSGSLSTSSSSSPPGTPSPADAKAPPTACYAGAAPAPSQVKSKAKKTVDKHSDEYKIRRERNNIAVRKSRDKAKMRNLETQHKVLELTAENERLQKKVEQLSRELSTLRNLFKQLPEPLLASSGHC
# Method in brief: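 HepG2, transient MRTU transfection, 24 h treatment. RT-PCR plus CE fluorescence; DMSO negative control, bidirectional fit.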
# [2] = ATG_CMV_CIS: Attagene CIS-FACTORIAL HepG2 Assay for human CMV (Internal Marker) (AID 2282928); conditions: HepG2 CMV promoter reporter, transcription factor profiling; actives raise or lower the signal;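 note: endpoint acts as a background internal control marker rather than a target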
# Method in brief: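 After transient transfection of HepG2 with reporter transcription units driven by cis-regulatory promoters, cells receive test chemical for 24 h. Labeled reporter amplicons, digested with HpaI, are sized and quantified by capillary electrophoresis against DMSO.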
# [3] = ATG_AP_2_CIS: Attagene CIS-FACTORIAL HepG2 Assay for human Activator Protein 2 (AP-2) (AID 2282932); conditions: HepG2 AP-2 cis-reporter, Attagene transcription factor profiling; actives raise or lower the signal
# Method in brief: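 Multiplexed mRNA reporter assay in HepG2: cis-regulated units report endogenous factor activity after 24 h treatment. Fluorescence from capillary electrophoresis of RT-PCR products gives the signal, with DMSO as baseline.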
# [4] = ATG_BRE_CIS: Attagene CIS-FACTORIAL HepG2 Assay for human Bone Morphogenetic Protein (BMP) Response Element (BRE) (AID 2282933); conditions: HepG2 BMP response element reporter, Attagene transcription factor profiling; actives raise or lower the signal
# Method in brief: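 A HepG2 multiplex reporter system measured inducible reporter mRNA 24 h post-dosing. Detection: RT-PCR, 6-FAM primer extension, HpaI digestion, capillary electrophoresis. Activity fitted bidirectionally relative to DMSO.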
# [5] = target: Transcription factor E2F1 (Homo sapiens) (UniProt Q01094); test: ATG_E2F_CIS: Attagene CIS-FACTORIAL HepG2 Assay for human E2F Transcription Factor 1 (AID 2282935); conditions: HepG2 Attagene cis-reporter, E2F reporter RNA transcripts; actives raise or lower the signal
# Transcription factor E2F1 (Homo sapiens), sequence (Q01094 whole entry, looked up): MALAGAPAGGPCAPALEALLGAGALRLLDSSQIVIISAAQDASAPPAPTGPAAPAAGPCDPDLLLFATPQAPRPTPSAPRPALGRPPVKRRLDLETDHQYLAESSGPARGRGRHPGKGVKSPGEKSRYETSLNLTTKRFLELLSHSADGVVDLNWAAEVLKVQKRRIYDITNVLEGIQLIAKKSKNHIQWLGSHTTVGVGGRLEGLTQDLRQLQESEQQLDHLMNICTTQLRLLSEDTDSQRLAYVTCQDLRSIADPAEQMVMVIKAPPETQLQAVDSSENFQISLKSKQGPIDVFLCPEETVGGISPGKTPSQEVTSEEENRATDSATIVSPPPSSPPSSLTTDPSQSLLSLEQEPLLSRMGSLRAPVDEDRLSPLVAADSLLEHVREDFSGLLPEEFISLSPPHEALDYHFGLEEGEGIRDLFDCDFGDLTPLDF
# Method in brief: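 Measures reporter transcript levels via RT-PCR with capillary electrophoresis detection in HepG2 cells harboring cis-regulated reporter units; 24 h post-dose; bidirectional curve fitting with DMSO as baseline.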
# [6] = ATG_E_Box_CIS: Attagene CIS-FACTORIAL HepG2 Assay for human Enhancer Box (E-box) (AID 2282936); conditions: HepG2 E-box cis-reporter transcription, actives raise or lower the signal
# Method in brief: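 First, HepG2 cells receive multiple cis-regulated reporter constructs by transient transfection. Next, chemicals are applied for 24 h. Finally, reporter mRNA is quantified via RT-PCR and capillary electrophoresis, with DMSO as baseline.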
# [7] = ATG_M_61_CIS: Attagene CIS-FACTORIAL HepG2 Assay for M61 Transcription Factor (Internal Marker) (AID 2282937); conditions: HepG2 Attagene CIS-FACTORIAL M61 internal marker reporter; actives raise or lower the signal
# Method in brief: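 Readout is reporter mRNA by RT-PCR, fluorescent primer extension and capillary electrophoresis, with gain or loss fitted relative to DMSO. Transfected HepG2 cells carrying endogenous-TF-driven cis reporters were exposed to chemicals for 24 hours.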
# [8] = ATG_EGR_CIS: Attagene CIS-FACTORIAL HepG2 Assay for human Early Growth Response 1 (EGR1) (AID 2282938); conditions: HepG2 Attagene CIS-FACTORIAL EGR reporter mRNA; actives raise or lower the signal
# Method in brief: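 After 24 h compound exposure, RNA from reporter-transfected HepG2 cells was reverse-transcribed, PCR-amplified, fluorescently labelled and resolved by capillary electrophoresis. EGR1 reporter transcript changes, up or down, were fitted against DMSO, reflecting endogenous transcription-factor activity.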
# [9] = ATG_M_19_CIS: Attagene CIS-FACTORIAL HepG2 Assay for M19 Transcription Factor (Internal Marker) (AID 2282939); conditions: HepG2 Attagene CIS-FACTORIAL M19 internal marker reporter; actives raise or lower the signal
# Method in brief: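 Chemical-treated HepG2 (24 h) with MRTU constructs; reporter transcripts detected by fluorescent RT-PCR fragment analysis on capillary electrophoresis. Internal background marker, DMSO as baseline.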
# [10] = ATG_FoxO_CIS: Attagene CIS-FACTORIAL HepG2 Assay for human Forkhead box O (FoxO) (AID 2282943); conditions: HepG2 Attagene cis-reporter, FoxO element, mRNA; actives raise or lower the signal
# Method in brief: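 Transfected HepG2 reporter cells exposed to test chemical for 24 h; reporter RNA measured by reverse transcription, PCR and fluorescent capillary electrophoresis; curves fitted for increases and decreases against DMSO.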
# [11] = ATG_GATA_CIS: Attagene CIS-FACTORIAL HepG2 Assay for human GATA Binding Protein (AID 2282944); conditions: HepG2 GATA cis-element reporter, Attagene multiplex mRNA; actives raise or lower the signal
# Method in brief: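 Transfected cis-reporter HepG2 cells were treated with chemicals for 24 hours. Total RNA was then converted to cDNA, amplified with reporter-specific primers and analysed by fluorescent capillary electrophoresis, using DMSO-treated wells as baseline.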
# [12] = ATG_GLI_CIS: Attagene CIS-FACTORIAL HepG2 Assay for human Zinc Finger Protein GLI1 (AID 2282945); conditions: HepG2, Attagene cis-factorial reporter mRNA, GLI element; actives raise or lower the signal
# Method in brief: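 Transiently transfected HepG2 cells report endogenous transcription factor activity via cis-element-driven reporter units. After 24 h compound exposure, reporter mRNA was measured by RT-PCR with capillary electrophoresis; bidirectional fitting against DMSO baseline.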
# [13] = ATG_ISRE_CIS: Attagene CIS-FACTORIAL HepG2 Assay for human Interferon Regulatory Factor 1 (IRF1) binding to an Interferon-Stimulated Response Element (ISRE) (AID 2282948); conditions: HepG2 ISRE cis-reporter (Attagene), mRNA transcription readout; actives raise or lower the signal
# Method in brief: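 Cell-based cis-reporter assay; HepG2; 24 h exposure; reporter mRNA by RT-PCR plus capillary electrophoresis fluorescence; activity in either direction scored relative to DMSO.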
# [14] = ATG_M_32_CIS: Attagene CIS-FACTORIAL HepG2 Assay for M32 Transcription Factor (Internal Marker) (AID 2282949); conditions: HepG2 Attagene cis-factorial M32 reporter, mRNA; actives raise or lower the signal;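 note: background control marker of the multiplexed CIS panel rather than a real target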
# Method in brief: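 Following 24 h chemical exposure of HepG2 cells transiently expressing cis-promoter reporter constructs, reporter transcript levels were determined by RT-PCR with fluorescent labelling and capillary electrophoresis, then fitted bidirectionally against DMSO.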
# [15] = ATG_M_06_CIS: Attagene CIS-FACTORIAL HepG2 Assay for M06 Transcription Factor (Internal Marker) (AID 2282950); conditions: HepG2 Attagene CIS-FACTORIAL M06 internal marker reporter; actives raise or lower the signal
# Method in brief: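 Cells (HepG2, transiently carrying cis-driven reporter units) receive chemical for 24 h before RNA isolation. Reporter cDNA is PCR-amplified, FAM-labelled by primer extension, HpaI-digested and sized on a capillary analyser.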
# [16] = ATG_MRE_CIS: Attagene CIS-FACTORIAL HepG2 Assay for human Metal Responsive Element (MRE) (AID 2282954); conditions: HepG2 MRE cis-reporter transcription, Attagene multiplex; actives raise or lower the signal
# Method in brief: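 Fluorescent reporter fragments separated by capillary electrophoresis give mRNA induction for the MRE unit after 24 h treatment of transfected HepG2 cells. Endogenous transcription-factor activity is read; DMSO serves as negative control and baseline.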
# [17] = ATG_PXRE_CIS: Attagene CIS-FACTORIAL HepG2 Assay for human Pregnane X Receptor Element (PXRE) (AID 2282957); conditions: HepG2 Attagene CIS-FACTORIAL PXRE reporter, mRNA; actives raise or lower the signal
# Method in brief: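 Cells: HepG2, transiently transfected reporter units under cis promoter control. Exposure: 24 h. Detection: reporter mRNA via RT-PCR/CE fluorescence; bidirectional fitting, DMSO-referenced.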
# [18] = ATG_Sox_CIS: Attagene CIS-FACTORIAL HepG2 Assay for human SRY-box transcription factor (SOX) (AID 2282960); conditions: HepG2 Attagene cis-factorial SOX reporter, mRNA; actives raise or lower the signal
# Method in brief: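 Reporter transcripts, measured by RT-PCR and capillary electrophoresis of labelled fragments, report endogenous SOX transcription factor activity. Transiently transfected human HepG2 cells receive chemical for 24 h; changes in either direction are fitted relative to DMSO.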
# [19] = target: Transcription factor Sp1 (Homo sapiens) (UniProt P08047); test: ATG_Sp1_CIS: Attagene CIS-FACTORIAL HepG2 Assay for human Specificity Protein 1 (Sp1) (AID 2282961); conditions: HepG2 Sp1 cis-reporter transcription, actives raise or lower the signal
# Transcription factor Sp1 (Homo sapiens), sequence (P08047 whole entry, looked up): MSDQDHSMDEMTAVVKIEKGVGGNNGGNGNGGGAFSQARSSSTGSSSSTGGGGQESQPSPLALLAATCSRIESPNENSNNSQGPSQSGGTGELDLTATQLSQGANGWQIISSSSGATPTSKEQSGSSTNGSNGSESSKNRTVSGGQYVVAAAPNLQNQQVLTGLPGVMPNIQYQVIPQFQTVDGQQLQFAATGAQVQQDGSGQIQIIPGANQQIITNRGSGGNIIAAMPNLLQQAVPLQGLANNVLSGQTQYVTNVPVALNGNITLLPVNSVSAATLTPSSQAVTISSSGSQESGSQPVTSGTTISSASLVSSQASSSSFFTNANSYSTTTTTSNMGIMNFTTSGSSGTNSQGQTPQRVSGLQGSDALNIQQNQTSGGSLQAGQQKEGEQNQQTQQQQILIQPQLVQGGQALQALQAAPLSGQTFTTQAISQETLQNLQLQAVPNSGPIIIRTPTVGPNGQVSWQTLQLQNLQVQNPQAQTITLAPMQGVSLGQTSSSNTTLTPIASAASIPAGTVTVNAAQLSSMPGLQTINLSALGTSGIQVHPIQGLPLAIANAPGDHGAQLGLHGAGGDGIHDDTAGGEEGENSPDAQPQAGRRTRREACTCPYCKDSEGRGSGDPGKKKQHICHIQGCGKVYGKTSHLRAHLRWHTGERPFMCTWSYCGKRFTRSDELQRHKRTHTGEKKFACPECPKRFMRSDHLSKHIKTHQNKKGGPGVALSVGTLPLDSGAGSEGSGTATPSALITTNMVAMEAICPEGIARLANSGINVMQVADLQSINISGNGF
# Method in brief: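 Read-out is reporter transcript level, measured by RT-PCR and fluorescent capillary electrophoresis after 24 h chemical treatment. System: transiently transfected HepG2 cells reporting endogenous transcription factor activity; gain or loss fitted against DMSO baseline.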
# [20] = ATG_SREBP_CIS: Attagene CIS-FACTORIAL HepG2 Assay for human Sterol Regulatory Element Binding (SREBP) (AID 2282962); conditions: HepG2 Attagene cis-factorial SREBP reporter, mRNA; actives raise or lower the signal
# Method in brief: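 mRNA induction of transfected cis-promoter reporters in HepG2 cells, 24 h post-dose. Detection: RT-PCR with 6-FAM-labelled products, HpaI digest, capillary electrophoresis. DMSO served as negative control and baseline.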
smiles,measurement,setting,value
CC(C)(Oc1ccc(Cl)cc1)C(=O)O,outcome,[1],inactive
same,outcome,[2],inactive
same,outcome,[3],inactive
same,outcome,[4],inactive
same,outcome,[5],inactive
same,outcome,[6],inactive
same,outcome,[7],inactive
same,outcome,[8],inactive
same,outcome,[9],inactive
same,outcome,[10],inactive
same,outcome,[11],inactive
same,outcome,[12],inactive
same,outcome,[13],inactive
same,outcome,[14],inactive
same,outcome,[15],inactive
same,outcome,[16],inactive
same,outcome,[17],inactive
same,outcome,[18],inactive
same,outcome,[19],inactive
same,outcome,[20],inactive
COC(OC)C(C)c1ccccc1 (stereo not given),outcome,[1],inactive
same,outcome,[2],inactive
same,outcome,[3],inactive
same,outcome,[4],inactive
same,outcome,[5],inactive
same,outcome,[6],inactive
same,outcome,[7],inactive
same,outcome,[8],inactive
same,outcome,[9],inactive
same,outcome,[10],inactive
same,outcome,[11],inactive
same,outcome,[12],inactive
same,outcome,[13],inactive
same,outcome,[14],inactive
same,outcome,[15],inactive
same,outcome,[16],inactive
same,AC50,[17],27.2 µM (active)
same,outcome,[18],inactive
same,outcome,[19],inactive
same,outcome,[20],inactive
CC(O)(P(=O)(O)O)P(=O)(O)O,outcome,[1],inactive
same,outcome,[2],inactive
same,outcome,[3],inactive
same,outcome,[4],inactive
same,outcome,[5],inactive
same,outcome,[6],inactive
same,outcome,[7],inactive
same,outcome,[8],inactive
same,outcome,[9],inactive
same,outcome,[10],inactive
same,outcome,[11],inactive
same,outcome,[12],inactive
same,outcome,[13],inactive
same,outcome,[14],inactive
same,outcome,[15],inactive
same,outcome,[16],inactive
same,outcome,[17],inactive
same,outcome,[18],inactive
same,outcome,[19],inactive
same,outcome,[20],inactive
Brc1ccc(Oc2ccc(Br)cc2)cc1,outcome,[1],inactive
same,AC50,[2],40.4 µM (active)
same,outcome,[3],inactive
same,AC50,[4],86.9 µM (active)
same,outcome,[5],inactive
same,outcome,[6],inactive
same,outcome,[7],inactive
same,outcome,[8],inactive
same,outcome,[9],inactive
same,outcome,[10],inactive
same,outcome,[11],inactive
same,outcome,[12],inactive
same,outcome,[13],inactive
same,outcome,[14],inactive
same,outcome,[15],inactive
same,outcome,[16],inactive
same,AC50,[17],27.3 µM (active)
same,outcome,[18],inactive
same,outcome,[19],inactive
same,outcome,[20],inactive
CC(C)n1c(/C=C/[C@@H](O)C[C@@H](O)CC(=O)O)c(-c2ccc(F)cc2)c2ccccc21,outcome,[1],inactive
same,outcome,[2],inactive
same,outcome,[3],inactive
same,outcome,[4],inactive
same,outcome,[5],inactive
same,outcome,[6],inactive
same,outcome,[7],inactive
same,outcome,[8],inactive
same,outcome,[9],inactive
same,outcome,[10],inactive
same,outcome,[11],inactive
same,outcome,[12],inactive
same,outcome,[13],inactive
same,outcome,[14],inactive
same,outcome,[15],inactive
same,outcome,[16],inactive
same,AC50,[17],3.98 µM (active)
same,outcome,[18],inactive
same,outcome,[19],inactive
same,AC50,[20],0.284 µM (active)
O=C(Oc1ccccc1)c1ccccc1,outcome,[1],inactive
same,outcome,[2],inactive
same,outcome,[3],inactive
same,outcome,[4],inactive
same,outcome,[5],inactive
same,outcome,[6],inactive
same,outcome,[7],inactive
same,outcome,[8],inactive
same,outcome,[9],inactive
same,outcome,[10],inactive
same,outcome,[11],inactive
same,outcome,[12],inactive
same,outcome,[13],inactive
same,outcome,[14],inactive
same,outcome,[15],inactive
same,outcome,[16],inactive
same,outcome,[17],inactive
same,outcome,[18],inactive
same,outcome,[19],inactive
same,outcome,[20],inactive
CN1CCCC1,outcome,[1],inactive
same,outcome,[2],inactive
same,outcome,[3],inactive
same,outcome,[4],inactive
same,outcome,[5],inactive
same,outcome,[6],inactive
same,outcome,[7],inactive
same,outcome,[8],inactive
same,outcome,[9],inactive
same,outcome,[10],inactive
same,outcome,[11],inactive
same,outcome,[12],inactive
same,outcome,[13],inactive
same,outcome,[14],inactive
same,outcome,[15],inactive
same,outcome,[16],inactive
same,outcome,[17],inactive
same,outcome,[18],inactive
same,outcome,[19],inactive
same,outcome,[20],inactive
